Compound activity as filed in PubChem.
Shown is part of a subset that was picked to be rich in hits.
AmpC no deterg – inhibitors of E. coli AmpC beta-lactamase without detergent | P00811 | AmpC nitrocefin hydrolysis, absorbance 480 nm, 0.0001% Triton | Potency, µM (highest dose often 57.1 µM), for the others: at the top dose activity change, negative = inhibition, usual class: inhibitors | 330,000 tested, 0.52% active | AID 485341;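 note: potency is the fitted concentration of half-maximal effect; plate controls were no compound for no effect and no enzyme for full effect; nearly all actives have a fitted effect of over 20% in size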
Target sequence (P00811 whole entry, looked up): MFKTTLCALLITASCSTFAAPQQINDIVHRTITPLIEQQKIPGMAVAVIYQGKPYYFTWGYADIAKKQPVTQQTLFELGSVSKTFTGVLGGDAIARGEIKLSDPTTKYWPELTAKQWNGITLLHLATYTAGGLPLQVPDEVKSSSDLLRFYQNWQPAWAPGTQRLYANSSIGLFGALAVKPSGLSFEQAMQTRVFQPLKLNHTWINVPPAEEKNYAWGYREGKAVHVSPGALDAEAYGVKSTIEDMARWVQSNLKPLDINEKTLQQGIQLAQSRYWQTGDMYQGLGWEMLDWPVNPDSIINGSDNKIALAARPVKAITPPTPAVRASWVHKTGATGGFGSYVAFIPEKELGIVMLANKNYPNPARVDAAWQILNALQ
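AmpC (5.3 nM in the dispensed reagent) in 20 mM phosphate pH 7.0 with 0.01% (detergent screen) or 0.0001% Triton X-100 was preincubated with compounds for 15 min at room temperature. Nitrocefin was then added from an 800 uM solution, and hydrolysis was followed at 480 nm.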
NS1 inh – inhibitors of influenza NS1 protein function. AID 2326. Potency, µM (top dose mostly 46.1 µM), for inactives: at the highest dose activity, positive = more growth. 270,000 tested, 0.4% active; calls by dose curve; note: potency is the fitted concentration of half-maximal effect; actives are rising curves; nearly all actives have a fitted effect of over 50% in size
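Read-out: OD600 growth recovery of NS1-expressing budding yeast. Cells grown overnight at 30C in -URA glucose medium, washed, resuspended and diluted 1:100 in 2% galactose assay medium, pH 6.0. Same strain lacking NS1 served as positive control.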
CHX counter – counter-screen hit for Shiga toxin inhibitors, cycloheximide; cell reporter, cycloheximide protein synthesis inhibition counterscreen; 300,000 tested, 12% active; max response, %; in the data active = max response mostly above about 13%, no sharp cut-off; inactive = mostly below about 14%; note: read at 38.3 µM for the half of the compounds with a filed dose; 0% is about no effect
AmpC detergent – AmpC beta-lactamase inhibition with detergent present; P00811; Potency, µM (top dose mostly 114 µM), inactives show at the highest dose activity change, negative = inhibition, actives largely listed as inhibitors; AID 485294; AmpC hydrolysis of nitrocefin, absorbance 480 nm, 0.01% Triton; 370,000 tested, 0.041% active;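 note: potency is the fitted concentration of half-maximal effect; 0% = no-compound wells and -100% = no-enzyme wells; nearly all actives have a fitted effect of over 25% in size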
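AmpC (5.3 nM in the dispensed reagent) in 20 mM phosphate pH 7.0 with 0.01% (detergent screen) or 0.0001% Triton X-100 was preincubated with compounds for 15 min at room temperature. Nitrocefin was then added from an 800 uM solution, and hydrolysis was followed at 480 nm.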
Shiga inhibitor – Shiga toxin inhibition; Vero cells, Shiga toxin protein synthesis inhibition reporter; inhibition, % at 38.7 µM; 290,000 tested, 9.2% active; in the data active = inhibition mostly above about 28%, no sharp cut-off; inactive = mostly below about 43%; note: 0% is about no effect
* = called active by the depositor; ? = inconclusive; nt = not tested or not shown; + = active, no number; ! = not confirmed by another sample; [ ] = dose if it differs, or a comment. Unless noted, calls come from the whole dose curve; as a rule, active = well fitted curve in the direction sought with a large enough effect; inconclusive = small, poorly fitted or top-dose-only effect, or another doubt; inactive = no such curve, though single readings can be large; an effect the other way counts as inactive or inconclusive.

SMILES	AmpC no deterg	NS1 inh	CHX counter	AmpC detergent	Shiga inhibitor
CCn1nc(C)c(/C=N/NC(=O)c2c[nH]c3ccccc23)c1C	-26.1%	-1.3%	49.9*	-8.6%	39.9*
COc1cc(OC)cc(C(=O)N/N=C/c2ccc(OC)c(COc3ccc(F)cc3)c2)c1	-11.8%	5.8%	-6.3	1.2%	-24.6
O=C(Cc1ccccc1)N/N=C/c1ccccc1Cl	-17.8%	-32.9%	40.9*	-13.2%	53.2
COC(=O)c1ccccc1NC(=O)Cn1c(=O)n(CCCC(=O)NCc2ccccc2Cl)c(=O)c2ccccc21	nt	nt	nt	6.8%	nt
O=[N+]([O-])c1nn(-c2ccc3c(c2)OCCO3)n(O)c1=NCCCO	-8.3%	-5.0%	17.6*	?	48.4*
COc1ccccc1CCNC(=O)C(C)Sc1nc(-c2ccccc2)cc(C(F)(F)F)n1 (stereo unspecified)	nt	nt	nt	-0.6%	nt
COc1ccc(N2CCN(CC(O)COc3ccccc3C(C)(C)C)CC2)cc1 (stereo unspecified)	nt	nt	nt	2.9%	nt
Cc1ccc(CN2CCC(CNC(=O)Nc3c(C)cccc3C)C2)cc1 (stereo unspecified)	nt	nt	nt	0.9%	nt
COc1ccc(-c2nnc(-c3cccnc3)o2)cc1OC	-0.2%	-17.0%	3.3	-12.5%	20.5
Cc1cc2c(s1)c1cnn(Cc3ccc(F)c(F)c3F)c(=O)c1n2C	nt	nt	9.5	nt	20.2
COc1ccc(CCNC2=NCCS2)cc1OC	-13.5%	0.0%	41.1*	-8.8%	31.8*
COc1ccc(/C=C(\CC(=O)O)c2nc3ccccc3s2)cc1O	-27.8%	nt	25.8	-5.0%	71.9*
N#C/C(=C\c1ccccc1)C(=O)NC(=O)Oc1ccccc1	-9.4%	-6.0%	7.7	-8.1%	-3.8
N#CC1=C(N)Oc2cc(N)ccc2C1c1ccc(Cl)cc1 (stereo unspecified)	11.2µM*	19.6%	1.2	-1.9%	-5.9
COc1ccccc1NC(=O)COC(=O)C1CC2C=CC1C2 (stereo unspecified)	-19.3%	-4.0%	15.4*	1.4%	25.2
O=C(CCCSc1ccc(Cl)cc1)Nc1ccccc1O	22.0%	-128.5%	26.9*	-11.8%	30.6
COc1nc(NCCO)nc(Nc2ccccc2F)n1	-15.9%	nt	33.8*	0.4%	83.2*
O=C(CCc1nnc(CCc2ccccc2)o1)NC(c1cccnc1)C(F)(F)F (stereo unspecified)	-2.9%	-8.3%	1.2	-2.1%	18.2
O=C1C2C3C=CC(C3)C2C(=O)N1/N=C/c1ccc(-c2ccccc2[N+](=O)[O-])o1 (stereo unspecified)	-29.4%	-32.5%	31.6*	-7.1%	65.8*
Cc1nn(-c2ccccc2)c(OC(=O)c2ccc(F)cc2)c1S(=O)(=O)c1ccccc1	nt	nt	nt	0.1%	nt
CC(=O)c1ccc(NC(=O)c2cccc(S(=O)(=O)N3CCN(C)CC3)c2)cc1	-8.6%	11.4%	40.7*	?	104.1*
CC(C)Oc1ccc(CNC(=O)c2ccc(NC(=O)N3CCSc4ncccc43)cc2)cc1	nt	nt	nt	-1.5%	nt
Cc1ccc(NC(=O)CSc2ncc3c(n2)-c2ccccc2N(C)S3(=O)=O)c(Cl)c1	nt	nt	nt	1.5%	nt
O=C(CN1C(=O)NC2(CCCC2)C1=O)NCCc1ccc(F)cc1	-30.5%	nt	nt	nt	nt
O=c1oc(-c2ccccc2)cc(Cl)c1Cl	-15.5%	-82.9%	15.9	-1.1%	44.0
SMILES	AmpC no deterg	NS1 inh	CHX counter	AmpC detergent	Shiga inhibitor
O=C1/C(=C\c2ccc(O)c(O)c2)SC(=S)N1Cc1ccccc1	11.2µM*	-61.4%	11.0	-4.9%	14.2
COC(=O)c1ccc(NC(=O)CSc2nncn2C)cc1	-7.6%	?	-0.5	?	3.5
Cc1cc(C(=O)NNC(=S)Nc2cccc(C(F)(F)F)c2)nn1C	-19.4%	4.3%	18.2*	-4.6%	32.7
COc1ccccc1NC(=O)c1oc2ccccc2c1NC(=O)C1CCCCC1	nt	nt	nt	15.2%	nt
CN1C(=S)SC(C)(C)C1N(O)C(=O)Nc1ccc(Cl)cc1 (stereo unspecified)	-31.8%	-5.4%	15.8	13.1%	5.2
COc1cccc(C(=O)NCC(=O)N2CCC(C)CC2)c1	-5.2%	-11.4%	24.7*	-12.7%	34.9
CCc1nnc(NC(=O)CSc2ncnc3c2oc2ccccc23)s1	0.9%	4.1%	-3.6	-4.8%	-7.1
COc1cc(C(=O)Nc2ccc3c(c2)OCCO3)ccc1OC(F)F	-26.0%	-19.2%	33.5*	-11.4%	66.3*
Cn1c(-c2ccc(Br)o2)nc2cc(Br)ccc21	-18.9%	-84.2%	51.8*	-12.6%	103.7*
Nc1nonc1-c1noc(N2CCOCC2)n1	-15.8%	21.2%	12.2	-4.6%	13.9
O=C(CSc1nc2ccccc2s1)c1cc2ccccc2o1	nt	0.3%	24.3*	0.0%	45.4
Cn1c(SCc2nc3ccccc3[nH]2)nnc1-c1cnccn1	-10.0%	3.8%	26.8	-9.6%	43.3
CC1(C)Cc2nc3scc(NC(=O)c4ccccc4)c3cc2CO1	-8.9%	-2.0%	14.4*	2.5%	28.3
CNc1cc(N2CCN(S(=O)(=O)N(C)C)CC2)ccc1[N+](=O)[O-]	-30.7%	nt	3.4	-11.3%	-5.4
CCCCN(CC)C(=O)CCCn1c(=O)c2cccn2c2ccccc21	nt	nt	nt	16.0%	nt
O=C(COc1ccccc1Br)NCc1ccco1	-13.3%	-3.8%	19.5*	-13.6%	45.5
CCn1nnnc1SCC(=O)Nc1ccc2c(c1)OCO2	-21.4%	1.2%	15.8	1.0%	44.5*
CCc1sc(C(=O)Nc2ncccc2C)cc1C	-2.8%	-6.6%	41.5*	-0.5%	54.7
CCN(CC)S(=O)(=O)c1ccc(C(=O)Nc2cc3oc4ccccc4c3cc2OC)cc1	-13.1%	-4.3%	1.7	-18.9%	-5.0
CCN(CC)CCOC(=O)c1ccc(NC(=O)/C=C/c2cccs2)cc1	-24.9%	-4.4%	74.8*	-3.6%	117.9*
O=C(c1cc(-c2cccc(O)c2)on1)N1CCCC1	-22.1%	-0.6%	37.4*	-12.7%	62.0*
COCCN=C1NN=C(c2ccc(C)c([N+](=O)[O-])c2)CS1	-11.1%[11.4 µM]	nt	46.7*	-12.1%	63.1*
CC(Cc1cccnc1)NC(=O)c1cc(COc2ccc(F)cc2F)on1 (stereo unspecified)	36.2%	2.8%	7.3	5.6%	28.1
c1cncc(CSc2ccc(-c3cccs3)nn2)c1	-7.1%	nt	26.1*	-0.4%	44.2*
Cc1cccc(Nc2nc(N)nc(CSc3nccn3C)n2)c1	-8.0%	8.4%	10.8	?	51.0*
SMILES	AmpC no deterg	NS1 inh	CHX counter	AmpC detergent	Shiga inhibitor
COc1ccc(N=CC=C2OC(C)(C)C(C)(C)O2)cc1OC	89.6%	5.1%	9.1	6.3%	23.9
CCC(CC)C(=O)NCc1ccccc1OC	-6.6%	8.8%	-3.9	?	-15.8
O=C1CC(Cc2ccccc2)C(=O)N1c1ncccn1 (stereo unspecified)	-12.0%	-2.9%	53.0*	4.8%	103.2*
CN(C)c1ccc(/C=C(/NC(=O)c2ccccc2)C(=O)N/N=C/c2ccc([N+](=O)[O-])c(O)c2)cc1	?	?	52.3*	1.9%	47.0*
O=C(c1ccc(Cn2c(=S)[nH]c3ccc(N4CCOCC4)cc3c2=O)cc1)N1CCC(N2CCCCC2)CC1	99.2%	6.7%	6.2	8.4%	38.0
C(=N\Nc1ccccc1)/c1nc2ccccc2s1	1.1%	3.0%	64.1*	2.5%	134.7*
Cc1cc(NC(=O)c2ccc3nc(C)sc3c2)no1	-9.4%	-4.2%	43.1*	6.9%	195.4*
CC1=CN2C(=N)/C(=C/c3ccc(C)o3)C(=O)N=C2S1	-18.8%	-2.9%	24.1*	-10.7%	53.3*
